Source: the supplement of paper PMC5499739
The full ranking holds about 16,000 sequences; the median of “Z-score” is about -0.37, and the highest 2% start at about 3.1. For the sample, the highest values were picked, then their nearest neighbours and some sequences at random.

test system: RBM10 RRM1-ZnF-RRM2 (GST-tagged construct); assay: RNAcompete 7-mer binding Z-score; higher = stronger binding preference
Method: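 RNAcompete: 20 pmol GST-tagged RBM10 RNA-binding constructs were incubated with a designed RNA pool of about 241,000 sequences up to 41 nt (1.5 nmol) on glutathione beads for 30 min at 4 °C and washed. Bound RNAs were identified by microarray hybridisation. Each RNA 7-mer is scored by a one-sided Z-score of its enrichment, computed over probes that contain the 7-mer within longer pool sequences.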

Sequence	RNAcompete 7-mer binding Z-score
UAUCACG	-0.435
UGGGAUG	3.22
CGGGUGA	2.55
CGCACCC	-0.748
UGUACUU	-0.715
UCAAUUC	-0.752
ACGAGGC	0.742
AUAUUAG	0.0313
GAGAAGG	4.54
AAAAUUU	-0.544
CUAGGGG	1.97
CAAUGCA	-0.362
GGGUGAG	4.12
UUAGGGA	2.36
GUAGGAG	3.78
GCCGGGG	1.4
UCAGGGG	1.46
AAAGGGU	4.71
AUGCUAU	-0.65
AGCUUCG	-0.795
CGGGGGU	3.06
AGAGGGU	2.21
AAAGGUA	3.53
AGGGUAA	4.77

Sequence	RNAcompete 7-mer binding Z-score
ACGCAAC	-0.479
GGACGGC	1.05
AGCGCUG	-0.0889
AUGAGGC	1.35
GUUUUGU	0.024
GGAGGGG	4.18
GGGGAGU	2.86
UAAGGAG	1.9
CGGAAGA	0.862
CAGGAAA	1.26
CGAGCGG	3.33
AGGGAUA	4.38
GGGCGGG	3.52
AACGGGG	3.65
AGGGGAC	1.97
GAUCCAG	0.0641
GUCCAAA	-0.424
AGCAGGA	2.45
GUGGAAA	2.46
GGUUAGG	4.22
UUAGAGG	1.24
GAGGAUA	2
AGGGGUU	2.42
UGUCAGA	-0.402

Sequence	RNAcompete 7-mer binding Z-score
AGGGAAU	3.2
AUGAAGG	2.82
UAGGGUU	3.14
CUCACAG	-0.351
UGCGCUU	-0.744
AUGGCGU	0.705
AGGCGUA	0.716
AAGGAAU	2.34
AUAUAAU	-0.366
UGUUUUU	-0.46
GGACUUG	0.319
UUGGGGG	3.03
UGGAUGG	3.42
CACAAUU	-0.577
AUCCCUC	-0.759
GAGGGAG	3.04
CGCAAAC	-0.588
ACGUAUA	-0.198
CUAGUGC	-0.486
CUGUGGG	1.63
CUUUAUA	-0.752
UCUGGUC	-0.522
GCGUAGG	2.21
UUGUCAA	-0.741

Sequence	RNAcompete 7-mer binding Z-score
GACCCCC	-0.551
AAGGAUG	3.89
GGGGGUU	3.29
AAGGGAC	3.43
ACAGGGA	3.47
ACGUGGG	2.48
UAUGGGU	2.81
GGGUGGG	4.11
GUGGAAU	2.34
GUGAAGG	3.69
GAAGGAG	4.52
UGAAGGC	1.21
CCGAACU	-0.839
UGGUGGG	4.04
GGUUAGU	1.6
UGUAGAU	0.235
AUGUGGC	0.84
AGCAGAA	0.701
UGGCACA	0.497
UGGUGGA	2.74
UUAGGGU	3.02
UUGGGAA	1.92
UGAUUCC	-0.668
GUGGGGG	4.18

Sequence	RNAcompete 7-mer binding Z-score
UCAACGC	-0.584
UCGGAGU	0.257
UGGAUAG	2.3
CGGAGGC	1.24
AGAAGGC	1.17
CGGUGAG	1.64
UAACAGG	1.14
AGUCCAA	-0.464
AGGGUGC	2.43
UCGGGUU	0.916
GAGGUGU	2.31
ACCUACA	-0.814
CCUUGUC	-0.89
GGAUUGU	0.822
CUGGGGG	1.81
CCCCUCG	-0.573
CGGGGUA	3.42
AACAGUG	0.654
CAUGUGU	-0.151
AUUCCCC	-0.613
GGCCGUA	0.0786
AGGUAUG	1.95
UGUGGCC	0.0459
GUAAGGA	3.28

Sequence	RNAcompete 7-mer binding Z-score
CCUAUAU	-0.799
CUAGGAG	0.534
AGAACAU	-0.398
AACGGAA	1.91
GCAAGGA	2.65
CUGGGCG	1.05
GGGCGGU	2.58
CGCAUUC	-0.723
ACCAGGC	-0.136
ACUUCUU	-0.952
AGUGGGG	4.66
AUGGAGA	2.59
GACGGCG	0.836
AUGGGCG	3
GCGUGUC	-0.235
AUAAGUU	-0.249
CGGAAUG	1.33
AAUGGUC	0.822
AUCGAGA	0.352
UGUAGGG	3.34
CAAUGGA	1.4
UGGGAGU	1.95
CGCACGG	-0.0124
AAUAGGC	0.924

Sequence	RNAcompete 7-mer binding Z-score
GCACUAG	-0.0161
GGGGUAG	4.58
UUGCUGA	-0.486
GGGUGUA	3.09
GUGGAAG	3.47
AGCAAGU	-0.0343
GAAGUGU	1.09
UCUGAUC	-0.876
GAAAGGU	4.42
UGGGAAG	3.99
AUAGGAG	2.27
UGGAGUG	2.72
AGGCCUC	-0.828
ACAAGGA	1.94
GUAGGGC	2.85
CAUUCUA	-0.821
CACCCUG	-0.89
GAGUCCU	-0.453
GGGGAUG	3.68
AAAAGGG	3.58
GAGUAGA	1.4
AUUUUCU	-0.803
AGGGGAG	2.52
AUGGGUU	2.86

Sequence	RNAcompete 7-mer binding Z-score
AUUCCGG	-0.559
UGUGGGC	1.83
GAGUAGU	0.68
CCCAAUA	-0.759
GAACAGA	0.745
GGCUAAA	0.661
CAAGGGU	2.85
GGUAUGA	1.89
UCGGGGA	1.7
UGGGAAU	2.42
GCAGGGU	3.35
AAUGGGA	4.69
AUUGGGG	3.16
UUGGGCG	2.45
GUUCUAC	-0.759
GGUGUCG	1.21
GUGGUGG	3.78
CAGGGUC	1.42
GACUCCA	-0.704
UGGGGAC	2.28
UUGGGUU	2.05
CAUCCCU	-0.69
UGCCACC	-0.759
UGGGGUA	3.36

Sequence	RNAcompete 7-mer binding Z-score
GGUUUGU	0.811
CGGUGGA	2.27
AAGUUGC	-0.293
UCAUAUC	-0.613
AAGGGUC	2.01
AGACAGG	1.72
CAAUGGU	1.25
UUCCGUC	-0.726
AUCUCGC	-0.894
AGGAUAA	1.21
GGUGAGG	4.3
GUCCACU	-0.653
GCAGCCC	-0.497
GGGUGUG	3.51
CGUAUGU	-0.337
UCAUACA	-0.464
AUUAAUA	-0.544
AAGAAGU	0.818
AGAGGGA	2.16
GUAAGGG	3.65
UCACCAA	-0.65
GCUCGUU	-0.577
GGGUACA	3.39
UUCCAGC	-0.715

Sequence	RNAcompete 7-mer binding Z-score
AGGGAAC	3.06
UAGACGC	-0.333
CCACGAA	-0.544
CGAUCUG	-0.795
CAUCCCA	-0.486
AUAGGGC	2.14
CUAGGGU	2
AGAUAAG	0.989
UAGGAGG	2.94
UAGGGCA	2.23
CGGGGAA	2.76
UGGGGAA	3.58
GGGAGGG	4.06
CGGUGGG	3.18
GGUAUGG	4.03
UGGAACG	1.92
AGAAAGG	4.73
UGUGACC	-0.176
